Among the data in PubChem BioAssay (Tox21) are Potency values, retold here.

Records with an inconclusive call do not appear. A call without a number means that no potency is given here. Activity calls are given as the source filed them. Calls come from the whole dose curve; as a rule, active = well fitted cell-killing curve with a large enough effect in the repeat runs; inconclusive = weak or mixed curves; inactive = flat fitted curve, though single readings scatter.
Potency is the fitted concentration of half-maximal effect.

This experiment in a line: qHTS assay to identify small molecule antagonists of the estrogen related receptor (ERR) signaling pathway from Tox21 library - cell viability counter screen (AID 1224834). Note: nearly all actives have a fitted effect of over 30% in size. Conditions: ERR reporter cells viability, CellTiter-Fluor, 17.5 h; series mostly up to 92.4 µM. An excerpt:
National Center for Advancing Translational Sciences [NCATS]
NIH Chemical Genomics Center [NCGC]
U.S. Environmental Protection Agency [EPA]
National Institutes of Environmental Health Sciences [NIEHS]
National Toxicology Program [NTP]
U.S. Food and Drug Administration [FDA]
Estrogen related receptors (ERRs), the first orphan nuclear receptors discovered, play an important role in the control of cellular energy metabolism. ERRs are required for high-energy production in response to the environmental challenges. ERR-alpha was also identified as an adverse marker for breast cancer progression; ERR-alpha-positive tumors have a poor prognosis. To screen and to identify environmental compounds that perturb the ERR signaling pathways could provide valuable information for potential therapeutic or preventive measures in the treatment of metabolic disease. To differentiate true ERR antagonists or agonist from cytotoxic substances, the assay is multiplexed with cell viability assay.
Tox21 Assay Protocol Summary:
The ERR cells were dispensed at 2,000 cells/5 ul/well in 1536-well white plates using a Multidrop dispenser. After the assay plates were incubated at a 37 C/5% CO2 incubator for 6 hours, 23 nL of compounds dissolved in DMSO, positive and negative controls or DMSO only was transferred to the assay plate by a pin tool. The plates were incubated at 37 C for 17.5 hours. 1 ul/well of CellTiter-Fluor reagent was added into the assay plates using a Flying Reagent Dispenser. After 30-minute incubation at 37 C/5% CO2, the fluorescence intensity in the plates was measured using a ViewLux plate reader.
Consider `COc1ccc(CCC(=O)c2c(O)cc(O[C@@H]3O[C@H](CO)[C@@H](O)[C@H](O)[C@H]3O[C@@H]3O[C@@H](C)[C@H](O)[C@@H](O)[C@H]3O)cc2O)cc1O`, for which the Potency entry was “inactive”.
Take `COc1ccc(C(=O)c2cccc(O)c2)c(OC)c1`: the Potency result is “inactive”.
As for `CCCCCCCCCCOS(=O)(=O)O`, the Potency result is “inactive”.
Consider `CC(C)CCCCCOC(=O)CCCCC(=O)OCCCCCC(C)C`, for which the Potency entry was “inactive”.
The result for `N#C/C(=C1\SCC(c2ccccc2Cl)S1)n1ccnc1` (stereo not given) reads “inactive”.
`CCOCCn1c(C2CCN(CCc3ccc(C(C)(C)C(=O)O)cc3)CC2)nc2ccccc21`: the Potency entry was “inactive”.
In the case of `CNC(=O)N(c1ccccc1)c1ccccc1` it was “inactive”; in that of `C=CC(C)(C)CC(=O)OC`, 1.22 µM (active).
Take `CC(C)(C)C(=O)O`: the Potency result is “inactive”.
The result for `ON(Cc1ccccc1)Cc1ccccc1` reads “inactive”; that for `CCNC(=O)N1CCN(CCCC(c2ccc(F)cc2)c2ccc(F)cc2)CC1`, 18.8 µM (active).
In the case of `Nc1ccc(S(=O)(=O)O)cc1` it was “inactive”; in that of `Oc1cc(O)c(Cl)cc1Cl`, “inactive”.
As to `CCCOCCOCCO`, the Potency entry was “inactive”.
For `CCC(C)(O)CCC=C(C)C` (stereo not given), the Potency result is “inactive”.
The result for `C=CCNc1nc(NCC=C)nc(N2CCN(C(c3ccc(F)cc3)c3ccc(F)cc3)CC2)n1` reads “inactive”; that for `CC(=O)OCC(=O)[C@H]1CC[C@H]2[C@@H]3CCC4=CC(=O)CC[C@]4(C)[C@H]3CC[C@]12C`, “inactive”.
Consider `CCOC(=O)[C@@H](C)Oc1ccc(Oc2nc3ccc(Cl)cc3o2)cc1`, for which the Potency result is “inactive”.
Turning to `C=C(C)C(=O)OCCOC(=O)CC(C)=O`, the Potency result was “inactive”.
With `COc1ccccc1N=Nc1c(S(=O)(=O)O)cc2cc(S(=O)(=O)O)cc(NC(C)=O)c2c1O`, the Potency was 25.7 µM (active).
`C=CC(C)(O)CCCC(C)CCCC(C)CCCC(C)C` (stereo not given): the Potency entry is “inactive”.
For the compound `CCOC(=O)/C=C/C(=O)O`, the Potency entry was “inactive”.
For `Cc1oc(C)c(C(=O)Nc2ccccc2)c1C`, the Potency result is “inactive”.
For `COC(=O)c1cc(Cl)ccc1NS(=O)(=O)C(F)(F)F`, the Potency entry is “inactive”.
With `CCOC(=N)CC(=O)OCC`, the Potency entry was “inactive”.
`O=C(O)c1cccnc1C(=O)O`: the Potency result was “inactive”.
For the compound `C(=C\c1ccccc1)/CN1CCN(C(c2ccccc2)c2ccccc2)CC1`, the Potency entry is “inactive”.
As to `CNC(=S)NC`, the Potency result was “inactive”.
For `CCCCC(CC)C(=O)OCCOCCOCCOCCOC(=O)C(CC)CCCC` (stereo not given), the Potency entry is “inactive”.
As for `COC(=O)[C@@H]1CC2=CC(=O)CC[C@]2(C)[C@@]23O[C@@H]2C[C@@]2(C)[C@@H](CC[C@@]24CCC(=O)O4)[C@H]13`, the Potency entry is “inactive”.
With `CCCCCCCCCCCC[N+](C)(C)CCCS(=O)(=O)[O-]`, the Potency result is “inactive”.
Consider `C[C@@H]1C[C@H]2[C@@H]3CCC4=CC(=O)C=C[C@]4(C)[C@@]3(F)[C@@H](O)C[C@]2(C)[C@@]1(O)C(=O)CO`, for which the Potency entry is “inactive”.
Turning to `CCCCCCOC(=O)C(C)C`, the Potency result is “inactive”.
As for `CCCCC(CC)CNCC(CC)CCCC` (stereo not given), the Potency result was “inactive”.
The result for `CCn1cc(C(=O)O)c(=O)c2cc(F)c(N3CCNCC3)nc21` reads “inactive”; that for `CC(=O)CC(c1ccc([N+](=O)[O-])cc1)c1c(O)c2ccccc2oc1=O` (stereo not given), “inactive”; that for `CN(C)C(=O)Nc1ccc(Oc2ccc(Cl)cc2)cc1`, “inactive”.
As to `NC(=O)Cn1c(=O)cc(CCN2CCN(c3nccc4sccc34)CC2)c2ccc(F)cc21`, the Potency was 48.6 µM (active).
Regarding `Nc1ccc(S(=O)(=O)O)c(N)c1`, the Potency entry was “inactive”.
The result for `Fc1ccccc1[C@@H](F)COC1CCC(Nc2ncnc3[nH]ncc23)CC1` (stereo not given in full) reads 30.6 µM (active).
